# Compound activity from PubChem.
# The full list was thinned out, with hits kept by preference.
# CBX7 AlphaScr: blocks human CBX7 binding to H3K27me3 peptide; AlphaScreen His6-CBX7 / biotin-H3K27me3 peptide binding; active compounds read low; 66,000 tested, 1.1% active; O95931; normalised signal (fraction of DMSO) (test concentration not listed); in the data active = normalised signal below about 0.5
# Target sequence (O95931 whole entry, looked up): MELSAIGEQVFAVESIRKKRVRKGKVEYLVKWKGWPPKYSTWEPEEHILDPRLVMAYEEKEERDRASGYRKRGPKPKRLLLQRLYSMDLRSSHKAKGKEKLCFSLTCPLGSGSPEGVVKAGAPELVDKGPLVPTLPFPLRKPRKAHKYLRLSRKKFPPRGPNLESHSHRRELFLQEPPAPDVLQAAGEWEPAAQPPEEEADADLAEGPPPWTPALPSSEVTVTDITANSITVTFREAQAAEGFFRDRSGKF
# Starred values were filed as active, the others as inactive.
SMILES,CBX7 AlphaScr
COc1ccccc1N1CCN(C(=O)c2cc3c(s2)-c2c(C)cccc2OC3)CC1,1
Cc1noc(C(=O)NCc2ccccn2)c1Cl,1
CC1CCN(S(=O)(=O)c2ccc3c(c2)N(CC(=O)NC2CCCC2)C(=O)CO3)CC1,1.1
COc1cc(C2CC(=O)NC3=C2C(=O)CC(C)(C)C3)ccc1OC(C)C (centres undefined),1.2
O=C1c2cccnc2C(Nc2ccc(F)c(Cl)c2)N1Cc1ccc(F)cc1 (centres undefined),0.81
Cc1cc(=O)oc2c(CN3CCCC3)c(O)ccc12,1.1
CC1(C)CC(=O)N(CC(=O)NCc2ccccn2)c2ccccc2S1,0.99
COc1ccccc1CNC(=O)c1ccc2c(c1)ncn2-c1ccc(C)c(Cl)c1,0.86
COCCNC(=O)c1c[nH]c2ccc(S(=O)(=O)N(C)c3ccc(C(C)C)cc3)cc2c1=O,0.94
Cc1ccc(-n2ncc3c(NCCO)ncnc32)c(C)c1,0.95
O=C(Nc1nnc(C2CC2)o1)c1ccc(S(=O)(=O)N2CCOCC2)cc1,0.44*
CCOc1ccc(CC(=O)NCCc2c(C)[nH]c3c(C)ccc(F)c23)cc1OCC,0.64
Cc1ccnc(Nc2nc(-c3sc(N)nc3C)cs2)c1,0.4*
CC1CCc2c(C(=O)NCCCN3C(C)CCCC3C)csc2C1 (centres undefined),1
CCc1ccc(CN2C(=O)c3ccccc3C2C(=O)NCCc2ccccc2)cc1 (centres undefined),0.86
N#Cc1nc(COc2ccccc2Cl)oc1N1CCCCC1,0.75
Cc1cccc2nc(-c3ccncc3)c(Nc3ccc4c(c3)OCO4)n12,0.99
COc1cccc(CN2CCN(Cc3cc(OC)ccc3OC)CC2)c1,0.97
CCCCOc1ccc(-c2nc3ccccc3c(C(=O)O)c2C)cc1,1
CCN(CCCNC(=O)c1nn(-c2ccccc2OC)c(=O)c2ccccc12)c1cccc(C)c1,0.48*
Cc1ccc(Nc2c(-c3ccccc3)nc3cc(C)ccn23)cc1,1.2
COc1ccc(CN2C(=O)c3cccnc3C2Nc2cc(Cl)ccc2OC)cc1 (centres undefined),0.0053*
O=C(NCc1ccc2c(c1)OCO2)[C@@H](c1ccccc1)N1Cc2ccccc2C1=O,1
Cc1cccc(Nc2ncc(F)c(N3CCOCC3)n2)c1C,1
Brc1ccc2nc(N3CCCCC3)nc(-c3ccccc3)c2c1,1.2
SMILES,CBX7 AlphaScr
Cc1ccc(S(=O)(=O)CCC(=O)NCCCN2CCN(c3cccc(Cl)c3)CC2)cc1,1
COc1ccc(-c2nnc(Nc3ccc(Cl)c(Cl)c3)c3ccccc23)cc1,1
COCc1nnc(NC(=O)c2ccc(S(=O)(=O)N(CC(C)C)CC(C)C)cc2)o1,0.081*
COc1ccccc1CNc1ccc2c(c1)ncn2C(C)(C)C,0.66
Fc1ccc(Nc2nc(-c3ccc(Cl)cc3)cs2)cc1,0.82
CCC(C)NC(=O)c1ccc2c(c1)ncn2C1CCCC1 (centres undefined),1.2
CCN1CCCc2cc(CN(CCN3CCOCC3)C(=O)Nc3ccc(C)c(C)c3)ccc21,0.22*
COc1ccc(-c2nc(Nc3ccc(OCc4ccccc4)cc3)c3ccccc3n2)cc1OC,0.91
O=C(Nc1ccc2c(c1)nc1n2CCN(Cc2ccccc2)C1)c1ccccc1,0.95
COc1ccccc1C1c2c(-c3ccc(C)cc3)n[nH]c2C(=O)N1c1ccc(F)cc1 (centres undefined),0.74
COc1cccc(CNc2sc3c(c2C(=O)Nc2cc(OC)ccc2OC)CCCC3)c1,0.77
c1ccc2cc(-c3csc(Nc4ccc5c(c4)OCO5)n3)ccc2c1,0.5*
Clc1ccccc1-c1nc(NCc2ccccc2)nc2ccc(Br)cc12,1.5
Cc1cccnc1NC(=O)C1CC=CCC1C(=O)O (centres undefined),1
CCOC(=O)c1ccc(Nc2nnc(C(C)(C)C)c(=O)[nH]2)cc1,0.5*
CCOc1ccc(CCNC(=O)Cn2ncc3c2-c2ccccc2OC3)cc1,1.1
CCC(=O)Nc1nc(-c2ccc(OC)c(Br)c2)cs1,1.1
CCOCCCNC(=O)CCc1nc(-c2ccc(OC)cc2)no1,0.89
COc1ccc(-c2nc3ccc(C(=O)NCCN4CCCCC4)cc3nc2-c2ccc(OC)cc2)cc1,1.2
O=C(Nc1ccc(Br)cc1)C(Cc1ccccc1)NS(=O)(=O)c1cccs1 (centres undefined),1
COc1ccc(NC(=O)c2c[nH]n3c(=O)cc(C4CCN(C(=O)OC(C)(C)C)CC4)nc23)cc1OC,0.89
COc1ccccc1-c1cc2nc(C)c(CCC(=O)N3CCCC3)c(C)n2n1,0.91
CCOC(=O)c1cnc2c(OC)cccc2c1Nc1cnc2ccccc2c1,0.83
Cc1ccn2c(Nc3ccc4c(c3)OCO4)c(-c3ccccn3)nc2c1,0.034*
CCC(=O)N1CCc2cc(S(=O)(=O)NC3CCN(Cc4ccccc4)CC3)ccc21,0.96
SMILES,CBX7 AlphaScr
CCc1ccc(-c2nc(CSCC(=O)NC3CCCCCC3)c(C)o2)cc1,0.4*
O=C(Cc1ccccc1)Nc1c2c(nc3ccccc13)CCC2,0.79
CCCCOc1ccc(C(O)(CCC)CCN2CCOCC2)cc1 (centres undefined),1
CN(Cc1ccccc1)C(=O)CN1C(=O)CCSc2ccccc21,1
Oc1ccc(-c2nc(-c3ccc(F)cc3)c(-c3ccc(F)cc3)[nH]2)cc1,1.2
O=C(Nc1ccc(Cc2ccncc2)cc1)C12CC3CC(CC(C3)C1)C2,0.96
O=C(CSc1nnc(-c2cccnc2)o1)Nc1ccc(Br)cc1,1
COc1cc(/C=C/c2cc(C(F)(F)F)[nH]c(=O)n2)ccc1OCc1ccc(Cl)cc1Cl,0.26*
COc1ccc(C)cc1S(=O)(=O)NCCc1c(C)[nH]c2ccc(C)cc12,0.4*
COC(=O)c1c[nH]n2c(NC3CCCCC3)c(-c3ccc(OCCC(C)C)c(OC)c3)nc12,0.37*
CCOc1ccc(C2C(C(=O)Nc3ccccn3)=C(C)NC3=C2C(=O)CCC3)cc1 (centres undefined),1
CC(C)(c1ccccc1)c1ccc(OCCN2CCOCC2)cc1,0.3*
CC(c1ccccc1)N1C(=O)CCC1(C)C(=O)NC1CCCCCC1 (centres undefined),1
COc1cc(Nc2nc(-c3ccccc3Cl)nc3ccccc23)cc(OC)c1,1.1
CC1(C)CC(=O)c2cc(C(=O)NCc3ccccc3)c(=O)n(-c3ccc(Cl)cc3)c2C1,0.97
Cc1cccc(-c2nc(CN3CCCC(C(=O)NC4CCC(C)CC4)C3)c(C)o2)c1 (centres undefined),1
Cc1cc2nc(Cc3ccc4c(c3)OCO4)c(=O)[nH]c2cc1C,0.95
CC(=O)Nc1ccc(Oc2cc([N+](=O)[O-])cc3c2C(=O)Nc2ccccc2O3)cc1,0.66
Cc1[nH]c2ccc(OCc3ccccc3)cc2c1CCNC(=O)c1cccc(Br)c1,0.65
CCC(C(=O)NCCc1cc2ccc(OC)cc2[nH]c1=O)c1ccccc1 (centres undefined),1
Cc1ccc(-c2csc(NC(=O)CCCOc3ccc(Cl)cc3)n2)cc1,1.2
O=C(NC(c1ccccc1)c1ccccc1)C1CCCN(S(=O)(=O)c2cccc3cccnc23)C1 (centres undefined),0.88
CCOc1ccccc1NC1c2ccccc2C(=O)N1c1ccc(Cl)cn1 (centres undefined),0.75
Cc1ccc(-c2nc3cnccn3c2Nc2ccc3c(c2)OCCO3)cc1,0.96
Cc1ccc(O)c(Nc2cc(C)nc3ncnn23)c1,0.88
CCc1ccc(OCC(=O)N(Cc2nc(-c3cccc(C)c3)no2)C(C)C)c(Br)c1,1
